PubChem BioAssay (NCI)
Compounds without any hit were thinned out: in the full panel of roughly 83,000, 20% have a hit.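 For each line, cells grew in 96-well plates with the test compound present at a single concentration for 48 hours.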 Unmarked numbers belong to inactive results. Active and inactive are the calls of the source. How the source made its calls: active means growth percent below 10; inactive means the rest.

Assays:
Experiment in all cases: NCI-60 one-dose screen, 48 h (100 = growth as untreated, 0 = no growth, -100 = all killed)
Conditions in all cases: 10 µM unless noted
[1] = test system: NCI-H23 lung
[2] = test system: NCI-H226 lung
[3] = test system: NCI-H322M lung
[4] = test system: HOP-62 NSCLC
[5] = test system: NCI-H460 lung
[6] = test system: HOP-92 NSCLC
[7] = test system: NCI-H522 lung
[8] = test system: A549/ATCC NSCLC
[9] = test system: 786-0 renal
[10] = test system: COLO 205 colon
[11] = test system: DU-145 prostate
[12] = test system: K-562 leukemia
[13] = test system: MALME-3M melanoma
[14] = test system: MDA-MB-231 breast
[15] = test system: RXF 393 renal
[16] = test system: SF-268 CNS
[17] = test system: SF-295 CNS
[18] = test system: SF-539 CNS
[19] = test system: UACC-257 melanoma
[20] = test system: M14 melanoma

SMILES | growth [1] | growth [2] | growth [3] | growth [4] | growth [5] | growth [6] | growth [7] | growth [8] | growth [9] | growth [10] | growth [11] | growth [12] | growth [13] | growth [14] | growth [15] | growth [16] | growth [17] | growth [18] | growth [19] | growth [20]
COc1cc(-c2nc(SCC(C)C)nc(Nc3cccc4ccccc34)c2C#N)cc(OC)c1OC | 102% | 82.5% | 101% | 87.2% | 82.3% | 92.9% | 89.2% | 88.4% | 103% | 95.3% | 94.4% | 57% | 87.7% | 57.1% | 119% | 92.6% | 101% | 101% | 106% | 103%
Cc1ccc(Cl)cc1Nc1nc(C(F)(F)F)ccc1C(=O)N/N=C/c1cccnc1 | 37.4% | 30.7% | 25.1% | 29.4% | 18.3% | 11.3% | -5.81% (active) | 27.5% | 2.05% (active) | 38.9% | 41.5% | 7.72% (active) | 15% | 33.4% | 11.6% | 27.7% | -20.6% (active) | 27.1% | 28.2% | 47.9%
N#CC1C=CN(CC(N)=O)c2ccc3cccnc3c21 (stereo not given) | 94.7% | 87.5% | 97.3% | 95.2% | 103% | 98.3% | 85.6% | 88.9% | 98.3% | 80.3% | 108% | 94.7% | 97.5% | 95.5% | 114% | 105% | 103% | 99.1% | 89% | 97.7%
O=[N+]([O-])c1ccc(N/N=C(/C(=N/Nc2ccc([N+](=O)[O-])cc2)c2ccccc2)c2ccccc2)cc1 | 82.5% | 97.5% | 81.1% | 76.6% | 46.2% | 107% | 50.8% | 90.9% | 103% | 87.3% | 9.75% (active) | 84.4% | 100% | 81.9% | 62.8% | 104% | 69.3% | 94.2% | 98.9% | 80.2%
O=[N+]([O-])C1C(c2ccccc2)C12c1ccccc1-c1ccccc12 (stereo not given) | 7.97% (active) | 15% | 29.3% | 34.2% | -14.3% (active) | -3.91% (active) | -13.8% (active) | 8.59% (active) | 4.98% (active) | 14.9% | -36.8% (active) | -12.5% (active) | 59.4% | 6.89% (active) | -21.8% (active) | 29.3% | -23.1% (active) | -12.2% (active) | 40.9% | -10.2% (active)
CCN(CC)C(=S)SC(SC(=S)N(CC)CC)C(=O)c1nnn(-c2ccc([N+](=O)[O-])cc2)c1C | 98.4% | 104% | 98.5% | 97.3% | 73.9% | 89.5% | 79.5% | 95.9% | 94.2% | 95.2% | 104% | 81% | 94.3% | 95.1% | 114% | 92.9% | 100% | 98.3% | 101% | 96.9%
CC(=O)n1nc(C(=O)OC(C)C)c2cc(C)c(C)cc21 | 95.2% | 96.4% | 101% | 92.1% | 98.7% | 67.1% | 88.8% | 82.2% | 80.9% | 102% | 105% | 91.1% | 95% | 102% | 118% | 102% | 89.8% | 107% | 92.3% | 93.7%
O=C1c2cccc(NCCN=Cc3cc(O)ccc3O)c2C(=O)c2c(NCCN=Cc3cc(O)ccc3O)cccc21 | -26.1% (active) | 6.91% (active) | -11.3% (active) | -9.1% (active) | -70.8% (active) | -25.5% (active) | -65% (active) | -55.6% (active) | 0.261% (active) | -41.4% (active) | -68.5% (active) | -94.8% (active) | -24.6% (active) | -41% (active) | -34.2% (active) | -34.9% (active) | -23.6% (active) | -8.67% (active) | 57.9% | -4.47% (active)
O=C1/C(=C/c2ccc(F)cc2)COc2ccc(O)c(O)c21 | 44.3% | 79.6% | 39.9% | 8.74% (active) | 48.6% | 6.21% (active) | -65.1% (active) | 47.4% | -47.6% (active) | 28% | 18.6% | 10.6% | -10.4% (active) | -12.1% (active) | -3.02% (active) | 13.1% | 75% | -62.1% (active) | 15.8% | 37.5%
CC(C)=NNc1ccccn1 | 68% | 40.9% | 19.4% | 32.8% | 30% | 40.4% | 25.5% | 35.1% | 61.7% | 3.92% (active) | 48.4% | 59.2% | 48.5% | 36.4% | 69.8% | 43.7% | 67.6% | 43.5% | 11.9% | 35.8%
CCNc1nc(-c2ccc(Cl)c(OC)c2)c(-c2ccnc(NCCCNS(=O)(=O)c3ccc(Cl)cc3)n2)s1 | 83.7% | 72.2% | 101% | 61.7% | 63.7% | 20.9% | 28.9% | 44.9% | 54.3% | 11.7% | 74.3% | 32.3% | 7.63% (active) | 50.9% | 70.2% | 60.4% | 70.3% | 86.6% | 29.2% | 23%
CCc1ccc(Oc2cn[nH]c2-c2ccc(OCCc3ccc(F)cc3)cc2O)cc1 | 92.8% | 96.7% | 98.6% | 114% | 94.8% | 83.2% | -36.5% (active) | 66.9% | 99.7% | 108% | 90.5% | 100% | 95.1% | 85% | 111% | 88.9% | 99.2% | 106% | 93.3% | 83.1%
CN1CCN(C(=O)c2ccc(NC(=O)Nc3ccc(-c4nc(N5CCOCC5)c5cccn5n4)cc3)cc2)CC1 | 15.4% | -6.51% (active) | -12% (active) | -13.5% (active) | 7.17% (active) | -28.6% (active) | 12.4% | 1.15% (active) | -20.1% (active) | -11.4% (active) | 7.11% (active) | 15.3% | -37% (active) | 2.25% (active) | -39.5% (active) | 4.85% (active) | -43.6% (active) | -40.1% (active) | -21.3% (active) | -22% (active)
